Most compounds without a hit are left out; they make up all but 2.4% or so of the library.
WRN inhibitor = qHTS for Inhibitors of WRN Helicase | Bifunctional 3'-5' exonuclease/ATP-dependent helicase WRN (Homo sapiens), Q14191 | WRN helicase unwinding, fluorescent forked duplex, kinetic | Potency, µM (series often up to 114 µM), inactives show top-dose activity change, negative = inhibition, usual class: inhibitors | 360,000 tested, 0.46% active; also: % is scaled to controls: 0 for no effect and ±100 for the full control effect; nearly all actives have a fitted effect of over 55% in size
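WRN at 20 nM final preincubated with compound 15 min at room temperature; reaction started with 100 nM fluorophore/quencher forked duplex oligonucleotide and 2 mM ATP final. Unwinding followed kinetically by red fluorescence (ex 525, em 598 nm).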
FEN1 inhibitor = qHTS Assay for the Inhibitors of Human Flap endonuclease 1 (FEN1). P39748. Recombinant FEN1 flap cleavage, fluorescence, 15 min. Potency, µM (highest dose often 114 µM), inactives show top-dose activity change, negative = inhibition, actives largely listed as inhibitors. 390,000 tested, 0.35% active. AID 588795, 2011; also: % is scaled to controls: 0 for no effect and ±100 for the full control effect; nearly all actives have a fitted effect of over 65% in size
Target sequence (P39748 whole entry, looked up): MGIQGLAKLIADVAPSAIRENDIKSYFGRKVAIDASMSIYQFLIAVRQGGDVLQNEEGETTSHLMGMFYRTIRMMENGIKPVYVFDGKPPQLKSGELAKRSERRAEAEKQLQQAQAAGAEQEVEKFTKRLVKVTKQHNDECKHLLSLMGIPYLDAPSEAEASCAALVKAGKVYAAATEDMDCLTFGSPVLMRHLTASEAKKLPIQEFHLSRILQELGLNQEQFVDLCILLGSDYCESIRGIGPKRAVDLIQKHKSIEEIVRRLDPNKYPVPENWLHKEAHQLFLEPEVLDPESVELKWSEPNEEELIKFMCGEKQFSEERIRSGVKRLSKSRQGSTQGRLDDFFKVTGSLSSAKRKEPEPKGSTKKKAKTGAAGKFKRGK
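Reaction started by adding substrate (50 nM final) to 10 nM enzyme after 15 min room-temperature compound preincubation. Reads at 0 and 15 min, with data normalized and fitted to a four-parameter Hill equation.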
Pol kappa inh = qHTS for Inhibitors of Polymerase Kappa; DNA polymerase kappa (Homo sapiens), Q9UBT6; purified Pol kappa, fluorescent DNA synthesis assay, 10 min; Potency, µM (doses to about 107 µM), inactives show at the highest dose activity, negative = inhibition, hits mostly inhibitors; 400,000 tested, 0.53% active; also: % is scaled to controls: 0 for no effect and ±100 for the full control effect
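10 nM Pol kappa was preincubated with compounds for 15 min at room temperature. Reaction started with 50 nM (final) substrate. Fluorescence read kinetically at 0 and 10 min.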
POLB inh = qHTS Assay for Inhibitors of DNA Polymerase Beta; P06746; AID 485314, 2010; Potency, µM (highest dose often 114 µM), without a hit: at the highest dose activity change, negative = inhibition, actives largely listed as inhibitors; 340,000 tested, 1.3% active; Pol beta primer extension/strand displacement, fluorescence kinetic; also: % is scaled to controls: 0 for no effect and ±100 for the full control effect
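Pol beta (10 nM) and compounds were preincubated 15 min at room temperature, then 50 nM substrate (final) started primer extension/strand displacement. Reads were taken at 0 and 10 min; concentration-response data were fitted to a four-parameter Hill equation.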
POLI inh = qHTS for Inhibitors of Polymerase Iota | Pol iota fluorescent replication assay, 10 min | DNA polymerase iota (Homo sapiens), Q9UNA4 | 390,000 tested, 1% active | Potency, µM (titrated, usually from 115 µM), without a hit: at the top dose activity, negative = inhibition, hits mostly inhibitors | AID 588590, 2011
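Fluorescent replication assay read twice, at 0 min and 10 min after adding 50 nM (final) substrate. Enzyme (10 nM) and compounds were first incubated 15 min at room temperature; enzyme-free buffer wells were negative controls.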
POLH inh = qHTS for Inhibitors of Polymerase Eta; Potency, µM (top dose mostly 114 µM), inactives show top-dose activity change, negative = inhibition, hits mostly inhibitors; DNA polymerase eta (Homo sapiens), Q9Y253; 390,000 tested, 1.2% active; recombinant Pol eta, fluorescent DNA replication assay; also: % is scaled to controls: 0 for no effect and ±100 for the full control effect
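Pol eta (10 nM) was preincubated with compounds for 15 min at room temperature, after which fluorescent replication substrate (50 nM final) was added to start the reaction. Fluorescence was read kinetically at 0 and 10 min.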
An asterisk follows results filed as active; ? = inconclusive; · = no result shown; ! = repeats disagree; [ ] = another dose, or the depositor's remark. Calls follow the shape of the dose curve; as a rule, active = well fitted curve in the direction sought with a large enough effect; inconclusive = small, poorly fitted or top-dose-only effect, or another doubt; inactive = no such curve, though single readings can be large; an effect the other way counts as inactive or inconclusive. Potency is read from the fitted curve at half-maximal effect.

SMILES	WRN inhibitor	FEN1 inhibitor	Pol kappa inh	POLB inh	POLI inh	POLH inh
CC1CCCCC1NC(=O)CCc1nc2sc3c(c2c(=O)[nH]1)CCCC3 (configuration not stated)	-34%	6%	-31%	·	?	?
CCC(=O)N/N=C/c1ccc(-c2ccc([N+](=O)[O-])cc2)o1	4%	-14%	-8%	?	-6%	-8%
C(=C\c1ccnc2ccccc12)/c1cc2c3c(c1)CCCN3CCC2	·	-16%	-11%	·	-12%	·
Cc1cc([N+](=O)[O-])c2[nH]c(C(=O)N/N=C/c3ccccc3C(=O)O)c(-c3ccccc3)c2c1	?	?	-7%	28µM*	21%	45µM*
CC1=NN(c2ccc(C)c(C)c2)C(=O)/C1=C/c1ccc2c(c1)n(C)c(=O)n2C	-5%	?	-24%	34%	1.4µM*	-11%
C=CCn1c(N/N=C/c2ccc(O)cc2)nc2ccccc2c1=O	-12%	-12%	-4%[60.1 µM]	0%	22%	-15%
N#CCC(=O)Nc1ccc(C(=O)OCC(=O)NNC(=O)c2cccs2)cc1	-27%	-3%	-9%	·	?	?
CCOC(=O)COc1ccc2nsnc2c1Cl	-5%	5%	-28%	1%	6%	-18%
COc1cc2nc(N3CCOCC3)nc(NC3CCN(Cc4ccccc4)CC3)c2cc1OC	·	-10%	2%	·	20%	·
Cc1ccc(S(=O)(=O)N2CC=C(c3c(C)n(C)c4ccccc34)CC2)cc1	79µM*	-18%	-6%	-3%	-9%	-18%
Cc1cccc(OCc2cc(=O)n3c(-c4ccccc4)csc3n2)c1C	·	7%	-34%	28µM*	?	?
CC(=O)OCCNc1cc(N2CCN(C)CC2)c2noc3c2c1C(=O)c1ccccc1-3	-29%	-28%	-22%	1%	52%	-18%
O=C(N/N=C/c1cccnc1)c1cccc(Cl)c1	8%	20%	4%	35%	29%	-1%
Cc1cc(C)c(S(=O)(=O)N(CC(=O)NCc2cccnc2)C2CCCCC2)c(C)c1	4%	1%	-9%	-27%	89µM*	-6%
O=C(CNC(=O)c1ccc2c(c1)OCO2)N/N=C/c1cc(Br)ccc1O	-14%	-5%	-13%	45µM*	-18%	-6%
C#CCOCCOCCOCCNc1nc(N2CCN(C(=O)CCCCCCCCCCNC(=O)[C@H]([C@@H](C)CC)n3cc(CCCCN=C(N)N)nn3)CC2)nc(N2CCN(C(=O)CCCCCCCCCCNC(=O)[C@H](CCCCN)n3cc(C)nn3)CC2)n1	28µM*	25µM*	-10%	·	?	?
CN1C2CCCC1CC(NC(=O)c1nn(C)c3ccccc13)C2 (configuration not stated)	·	·	9%[60.1 µM]	·	·	·
C=C1C(=O)[C@]23[C@H](O)[C@H]1CC[C@H]2[C@@]12COC3(O)[C@H](O)[C@@H]1C(C)(C)CC[C@@H]2O	·	·	-3%[60.1 µM]	·	·	·
Cc1ccc(C(=O)CSc2nnc3ccc4ccccc4n23)cc1	·	1%	9%	-3%	37%	-3%
CNC(=O)COc1ccccc1C(=O)Nc1ccccc1	·	-6%	-3%	·	2%	·
CC(=O)Oc1ccccc1C(=O)Nc1ccccc1	·	-9%	-22%	·	?	-14%
Nc1ccc(Br)c2c1C(=O)c1ccccc1C2=O	-29%	?	-9%	?	?	?
O=C(C[N+]12CCCc3cccc(c31)CCC2)c1ccc2ccc3cccc4ccc1c2c34	·	45µM*	-11%	·	59%	·
O=C(CC1N=C2c3ccccc3N=C(SCc3ccc(F)cc3)N2C1=O)NCc1ccco1 (configuration not stated)	-26%	3%	-6%	50µM*	17%	-8%
O=C(O)COc1c(-c2ccco2)oc2ccccc2c1=O	-9%	3%	-23%	40µM*	?	-5%
SMILES	WRN inhibitor	FEN1 inhibitor	Pol kappa inh	POLB inh	POLI inh	POLH inh
CC(NC(=O)Nc1ccc(O)cc1)(C(F)(F)F)C(F)(F)F	-2%[57.1 µM]	-10%	-21%	-1%	11µM*	-8%
N#CC1=C2SCN(C3CCCCC3)CN2C(=O)CC1c1ccc(Br)cc1 (configuration not stated)	·	?	-29%	?	20µM*	?
Cc1sc(-n2c(C)cc(/C=C3\SC(=S)NC3=O)c2C)c(C#N)c1C	56µM*	?	79µM*	32µM*	?	22µM*
CN(C)c1ccc(/C=C/C(=O)c2ccccc2)cc1[N+](=O)[O-]	7%	-12%	-17%	-28%	-1%	-13%
CC1=C(c2ccc(C)c(C)c2)S(=O)(=O)N=C1N1CCC(C(=O)NC(C)Cc2ccco2)CC1 (configuration not stated)	·	-3%	9%	21%	?	-10%
Cc1ccc2nc(Cl)c(C3CC(c4ccco4)=NN3C(=O)CCCC(=O)O)cc2c1 (configuration not stated)	-20%	-13%	35µM*	-4%	16µM*	?
Cc1ccc(CCNC(=O)C2CC(=O)N(CCc3ccc(C)cc3)C2)cc1 (configuration not stated)	·	-2%	-7%[60.1 µM]	10%	13%	-6%
Cn1c2ccccc2c(=O)c2cc(C#CC3=CCCCC3)ccc21	-27%	-11%	?	·	4µM*	45µM*
CNC(=O)c1c(O)c2cccc3c2n(c1=O)CCC3	?	-3%	-2%	31%	111%	10%
N#CC(=C(\N)Sc1ccccc1N)/C(C#N)=C(/N)Sc1ccccc1N	·	·	-18%[60.1 µM]	14%[57.1 µM]	0%[58.9 µM]	-7%[57.1 µM]
O=C(Cc1ccccc1)NCC(=O)OCC(=O)c1cccc2ccccc12	·	-15%	0%	·	0%	·
C[N+]1(C)[C@@H]2CC(OC(=O)C(O)(c3cccs3)c3cccs3)C[C@H]1[C@@H]1O[C@@H]12 (some centres not stated)	·	·	8%[19.4 µM]	·	·	·
CC1CCC(C(C)C)C(P(=O)(c2ccccc2)c2ccccc2)C1 (configuration not stated)	·	·	17%[60.1 µM]	·	·	·
COc1ccc(-c2cc(NC=O)c3ncc(-c4cc(OC)c(OC)c(OC)c4)n3c2)cc1	79µM*	·	·	·	·	·
CCN(CC)CCCC(C)Nc1cc(/C=C/c2ccccc2Cl)nc2cc(Cl)ccc12 (configuration not stated)	·	-26%	2%[19.4 µM]	·	71µM*	·
COc1ccc(C(=O)c2ccc(C)cc2)c(OC)c1OC	-22%	1%	-10%	·	107%	-8%
CC(=O)c1ccc(NC(=O)c2ccc3nc(-c4ccco4)c(-c4ccco4)nc3c2)cc1	25µM*	50µM*	7.9µM*	2.8µM*	3.2µM*	2.8µM*
CC1CC2=C(NC(=S)NC2c2ccc(F)cc2)/C(=C/c2ccc(F)cc2)C1 (configuration not stated)	-5%[11.6 µM]	-14%	-8%	30%	79µM*	-17%
